Assay results from PubChem BioAssay AID720597 (Broad Institute, 2013).
Entries with a potency or affinity are not part of this list.

target: NAD-dependent protein deacylase sirtuin-5, mitochondrial (Homo sapiens) (UniProt Q9NXA8); experiment: blockers of sirtuin-5 peptide desuccinylation – biochemical, fluorescence imaging, cherry-pick, set 6, dose response (AID 720597); conditions: Purified SirT5, succinyl-peptide-AMC/trypsin fluorescence; series mostly up to 15 µM; activity change, negative = inhibition: at the top concentration;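 note: lower AMC signal can also come from blocking the trypsin step; 0% = median of neutral control wells and -100% = median of positive control wells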
Sequence (Q9NXA8 whole entry, looked up): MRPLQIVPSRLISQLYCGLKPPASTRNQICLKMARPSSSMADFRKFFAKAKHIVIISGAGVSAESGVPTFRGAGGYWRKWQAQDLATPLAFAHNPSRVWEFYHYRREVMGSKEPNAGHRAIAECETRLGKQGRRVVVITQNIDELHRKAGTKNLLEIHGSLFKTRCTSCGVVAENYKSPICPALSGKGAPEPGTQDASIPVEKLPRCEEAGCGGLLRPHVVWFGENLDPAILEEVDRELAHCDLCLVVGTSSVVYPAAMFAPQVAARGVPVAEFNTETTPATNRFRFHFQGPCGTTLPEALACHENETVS

Activity change, negative = inhibition, inactive:
Cc1ccc(-c2ccc3c(c2)O[C@@H](CN(C)Cc2ccccc2)[C@@H](C)CN([C@@H](C)CO)S3(=O)=O)cc1 -12.1%, C[C@H]1CN([C@@H](C)CO)S(=O)(=O)c2ccc(-c3cccc(F)c3)cc2O[C@H]1CN(C)S(=O)(=O)c1ccc(F)cc1 7.74%, Cc1ccc(S(=O)(=O)N(C)C[C@@H]2OCCCC[C@@H](C)Oc3ccc(NS(=O)(=O)c4ccc(F)cc4)cc3C(=O)N([C@@H](C)CO)C[C@H]2C)cc1 11%, C[C@H](CO)N1C[C@H](C)[C@@H](CN(C)Cc2ccc(C(=O)O)cc2)Oc2ccc(NS(=O)(=O)c3ccc(Cl)cc3)cc2C1=O 5.79%, C[C@H](CO)N1C[C@H](C)[C@H](CN(C)Cc2ccc(-c3ccccc3)cc2)Oc2ccc(NC(=O)CCCCCC(=O)Nc3ccccc3N)cc2C1=O 28.7%, CO[C@H](CN(C)C(=O)c1ccc2c(c1)OCO2)[C@H](C)CN([C@H](C)CO)S(=O)(=O)c1ccccc1 -23.5%, O=C(Nc1cc(F)ccc1F)N1CC(=O)N2[C@H](C1)[C@@H](c1ccc(C#CC3CCCCC3)cc1)[C@@H]2CO 8.23% [at 3.8 µM], CC(C)CC#Cc1cnc2c(c1)C(=O)N([C@H](C)CO)C[C@H](C)[C@H](CN(C)CC1CCOCC1)O2 -7.96%, C[C@H](O)C#Cc1ccc2c(c1)O[C@H](CN(C)Cc1ccc(-c3ccccc3)cc1)[C@H](C)CN([C@@H](C)CO)S2(=O)=O -28.8%, Cc1ccc(S(=O)(=O)N(C)C[C@@H]2OCCCC[C@H](C)Oc3ccc(NS(=O)(=O)c4ccc(F)cc4)cc3C(=O)N([C@@H](C)CO)C[C@H]2C)cc1 18.7%, COc1ccccc1-c1ccc2c(c1)O[C@@H](CN(C)S(=O)(=O)c1ccccc1)[C@H](C)CN([C@H](C)CO)S2(=O)=O 7.71%, C[C@H]1CN([C@@H](C)CO)C(=O)c2cc(NC(=O)C3CCCCC3)ccc2O[C@@H]1CN(C)CC1CC1 -28.9%, COCC(=O)N1C[C@@H](C)[C@@H](OC)CN(C)C(=O)c2ccc(NC(=O)c3cc(C)on3)cc2OC[C@@H]1C -17%, Cc1ccc(S(=O)(=O)N(C)C[C@H]2OCCCC[C@@H](C)Oc3ccc(NS(=O)(=O)c4ccc(F)cc4)cc3C(=O)N([C@@H](C)CO)C[C@H]2C)cc1 -8.24%, C[C@H]1CN([C@@H](C)CO)S(=O)(=O)c2ccc(-c3cccc(F)c3)cc2O[C@@H]1CN(C)S(=O)(=O)c1ccc(F)cc1 4.42%, COc1ccc(S(=O)(=O)Nc2ccc3c(c2)C(=O)N([C@H](C)CO)C[C@H](C)[C@H](CN(C)Cc2ccc(C(F)(F)F)cc2)OCCCC[C@H](C)O3)cc1 3.57%, CCCC#Cc1cnc2c(c1)C(=O)N([C@@H](C)CO)C[C@@H](C)[C@H](CN(C)S(=O)(=O)c1cccc(OC)c1)O2 11.7%, C[C@H](NC(=O)C[C@@H]1CC[C@H]2[C@@H](COC[C@@H](O)CN2C(=O)Nc2cccc(F)c2)O1)c1ccccc1 -27.1%, C[C@H](O)C#Cc1ccc2c(c1)O[C@@H](CN(C)Cc1ccc(-c3ccccc3)cc1)[C@@H](C)CN([C@H](C)CO)S2(=O)=O 10.3%, O=C1CN(S(=O)(=O)c2ccccc2)C[C@@H]2[C@H](c3ccc(C#Cc4ccccc4)cc3)[C@H](CO)N12 3.33%, COc1ccc(S(=O)(=O)N(C)C[C@H]2OCCCC[C@H](C)Oc3ccc(NS(=O)(=O)c4ccc(C)cc4)cc3C(=O)N([C@H](C)CO)C[C@H]2C)cc1 -17.5%, COc1ccc(CN(C)C[C@H]2Oc3c(NC(=O)Nc4ccc(F)cc4)cccc3C(=O)N([C@@H](C)CO)C[C@@H]2C)cc1 -22.5%, C[C@@H]1CCCCO[C@H](CN(C)C(=O)Nc2ccc(C(F)(F)F)cc2)[C@@H](C)CN([C@H](C)CO)C(=O)c2cc(NS(=O)(=O)c3ccc(Cl)cc3)ccc2O1 2.91%, C[C@H]1CN([C@@H](C)CO)S(=O)(=O)c2ccc(/C=C/c3ccccc3)cc2O[C@@H]1CN(C)C(=O)NC1CCCC1 7.67%, CC(C)C#Cc1ccc([C@@H]2[C@@H](CO)N3C(=O)CN(C(=O)c4ccc5c(c4)OCO5)C[C@H]23)cc1 -20.6%, OC[C@H]1[C@@H](c2ccc(-c3cccc(F)c3)cc2)[C@H]2CN(CCC(F)(F)F)CCCCN21 23%, O=C(NCC[C@H]1CC[C@@H](NS(=O)(=O)c2cccc(F)c2)[C@H](CO)O1)C1CCOCC1 14.3%, Cc1ccc(S(=O)(=O)N(C)C[C@@H]2Oc3ncc(C#Cc4ccc(C(F)(F)F)cc4)cc3C(=O)N([C@H](C)CO)C[C@@H]2C)cc1 18.9%, Cc1ccc(S(=O)(=O)Nc2ccc3c(c2)C(=O)N([C@H](C)CO)C[C@H](C)[C@@H](CN(C)Cc2ccc(Cl)c(Cl)c2)OCCCC[C@H](C)O3)cc1 -10.7%, C/C=C/c1ccc2c(c1)O[C@H](CN(C)Cc1cccc(F)c1)[C@H](C)CN([C@H](C)CO)S2(=O)=O 9.66%, CCNC(=O)C[C@H]1CC[C@H]2[C@@H](COc3ccc(NS(=O)(=O)c4ccccc4C)cc3C(=O)N2C)O1 -7.91%, C[C@@H]1CN([C@@H](C)CO)C(=O)c2cccc(NC(=O)c3ccncc3)c2O[C@H]1CN(C)Cc1ccccc1 -10.4%, C[C@@H]1CN([C@H](C)CO)C(=O)c2cc(N(C)C)ccc2O[C@H]1CN(C)S(=O)(=O)c1ccccc1 -5.41%, COc1ccc(S(=O)(=O)Nc2ccc3c(c2)C(=O)N([C@H](C)CO)C[C@@H](C)[C@H](CN(C)S(=O)(=O)c2ccccc2)OCCCC[C@H](C)O3)cc1 -24.8%, C[C@@H]1CCCCO[C@H](CN(C)C(=O)Nc2ccc(C(F)(F)F)cc2)[C@H](C)CN([C@H](C)CO)C(=O)c2cc(NS(=O)(=O)c3ccc(Cl)cc3)ccc2O1 -24.1%, COCC(=O)N1[C@H](C#N)[C@H](c2ccccc2-c2cccc(F)c2)[C@H]1CO 16%, C[C@H](CO)N1C[C@H](C)[C@@H](CN(C)Cc2ccccc2C(F)(F)F)OCc2ccccc2-c2ccccc2C1=O -29.4%, O=C(CCN1CCCCC1)N[C@@H]1CC[C@H](CC(=O)N2CCC(Cc3ccccc3)CC2)O[C@H]1CO -2.36%, CN(C)C(=O)c1cccc(-c2ccc([C@H]3[C@@H](CO)N4CCCCN(S(C)(=O)=O)C[C@@H]34)cc2)c1 9.06%, C[C@@H]1CN([C@@H](C)CO)S(=O)(=O)c2ccc(C3=CCCCC3)cc2O[C@H]1CN(C)S(=O)(=O)c1ccc(F)cc1 -17.2%
